Our source for the growth values is PubChem BioAssay (NCI).

Molecules are shown by their SMILES. This is part of a sample that, as a whole, favours compounds with a hit. Of some 83,000 tested, about 20% had one in any assay.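 Growth was measured after 48 h exposure to one concentration of compound in 96-well plates. Values under 10 count as active.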 Unmarked numbers belong to inactive results. Active and inactive are the calls of the source.

Test systems include NCI-H23 lung; NCI-H226 lung; NCI-H322M lung; HOP-62 NSCLC; NCI-H460 lung; HOP-92 NSCLC; NCI-H522 lung; A549/ATCC NSCLC; 786-0 renal; COLO 205 colon; DU-145 prostate; MALME-3M melanoma; MDA-MB-231 breast; SF-268 CNS; SF-295 CNS; SF-539 CNS; UACC-257 melanoma; M14 melanoma; K-562 leukemia; RXF 393 renal.
Holding throughout (assay): NCI-60 one-dose screen, 48 h (100 = growth as untreated, 0 = no growth, -100 = all killed)
Holding throughout (details): 10 µM unless noted

As to `O=C(Nc1sc2c(c1C(=O)O)CCCC2)c1cccc(C(F)(F)F)c1`, the growth is 90.1% with NCI-H23 lung; 103% in the test on NCI-H226 lung; 95% with NCI-H322M lung; 104% in the test on HOP-62 NSCLC; 78.5% in the test on NCI-H460 lung; 79.2% in the test with HOP-92 NSCLC. For the same compound, the growth in the test with NCI-H522 lung was 78.7%; with A549/ATCC NSCLC it was 85.3%; in the test on 786-0 renal, 94%; in the test with COLO 205 colon it was 113%; with DU-145 prostate, 94.2%; in the test on MALME-3M melanoma it was 99.9%. Besides, the growth in the test on MDA-MB-231 breast is 94%; with SF-268 CNS it was 94.9%; in the test on SF-295 CNS, 85.1%; in the test with SF-539 CNS, 93.4%; with UACC-257 melanoma, 80.7%; in the test with M14 melanoma, 98.8%.
Turning to `CCCCCCCCCCCCCCCC(=O)OC[C@@]1(O)C[C@@]23CC[C@@H]4C(C)(C)CCC[C@@]4(C)[C@@H]2CC[C@H]1C3`, the growth with NCI-H23 lung was 102%; with NCI-H226 lung it was 98.3%; with NCI-H322M lung it was 114%; with HOP-62 NSCLC it was 106%; in the test on NCI-H460 lung, 98.4%; with HOP-92 NSCLC it was 117%. Further, the growth with NCI-H522 lung is 89.3%; with A549/ATCC NSCLC it was 103%; in the test with 786-0 renal, 27.9%; in the test on DU-145 prostate, 108%; in the test on K-562 leukemia, 59.3%; in the test with MALME-3M melanoma, 112%. Moreover, the growth with MDA-MB-231 breast is 96%; with SF-268 CNS, 110%; in the test with SF-295 CNS, 111%; with SF-539 CNS it was 108%; in the test with UACC-257 melanoma, 104%; in the test with M14 melanoma, -51.8% (active).
For `c1ccc(C2CC(c3cccc(Nc4ccncc4)c3)=NN2c2ccccc2)cc1` (stereo unspecified), the growth in the test with NCI-H23 lung was 85.8%; in the test on NCI-H226 lung, 96.1%; in the test with NCI-H322M lung, 82.5%; in the test on HOP-62 NSCLC it was 71.1%; in the test with NCI-H460 lung, -41.9% (active); with HOP-92 NSCLC, 55.5%. Also, the growth in the test on NCI-H522 lung is 89.1%; in the test on A549/ATCC NSCLC, 50.9%; with 786-0 renal, 68.4%; with DU-145 prostate, 67.7%; in the test on K-562 leukemia, 0.756% (active); in the test on MALME-3M melanoma, -12.1% (active). The growth in the test with MDA-MB-231 breast is 75.3%; with SF-268 CNS, 86.6%; with SF-295 CNS, 78.6%; in the test on SF-539 CNS, 78.1%; in the test with UACC-257 melanoma, 34%; with M14 melanoma, -57.4% (active).
Turning to `CSc1nnc2c(=O)n(C)c(=O)n(C)c2n1`, the growth in the test on NCI-H23 lung is 108%; with NCI-H226 lung, 93.2%; in the test with NCI-H322M lung, 88.9%; in the test on HOP-62 NSCLC, 116%; in the test with NCI-H460 lung it was 114%; in the test with HOP-92 NSCLC it was 68.1%. Further, the growth is 103% with NCI-H522 lung; 104% in the test on A549/ATCC NSCLC; 116% with 786-0 renal; 100% with DU-145 prostate; 86.1% in the test with K-562 leukemia; 114% in the test on MALME-3M melanoma. For the same compound, the growth in the test on MDA-MB-231 breast was 105%; with SF-268 CNS, 108%; with SF-295 CNS, 130%; in the test with SF-539 CNS, 109%; in the test on UACC-257 melanoma, 123%; in the test on M14 melanoma, 102%.
As to `C#CCn1cc(C=C2C(=O)NC(=S)NC2=O)c2cc(Cl)ccc21`, the growth in the test with NCI-H23 lung is -4.83% (active); in the test with NCI-H226 lung it was 61.6%; in the test with NCI-H322M lung it was 80.3%; with HOP-62 NSCLC it was -5.32% (active); in the test with NCI-H460 lung, 14.6%; in the test on HOP-92 NSCLC it was 48.4%. Moreover, the growth is 51.1% with NCI-H522 lung; 98.3% in the test with A549/ATCC NSCLC; -54.2% (active) in the test on 786-0 renal; 3.03% (active) with DU-145 prostate; 15% in the test with K-562 leukemia; 43.5% in the test on MALME-3M melanoma. Further, the growth with MDA-MB-231 breast is -26.1% (active); with SF-268 CNS it was 6.45% (active); in the test on SF-295 CNS, 46.4%; with SF-539 CNS, -57.2% (active); in the test with UACC-257 melanoma it was 61.7%; in the test on M14 melanoma, 44.4%.
Consider `C/C(=C(/c1ccccc1)c1ccc(OCC(O)CN2CCOCC2)cc1)c1ccccc1` (stereo unspecified), for which the growth with NCI-H23 lung was 101%; with NCI-H226 lung, 96.6%; in the test on NCI-H322M lung, 95.4%; in the test with HOP-62 NSCLC, 90.1%; with NCI-H460 lung, 92.6%; with HOP-92 NSCLC it was 80.2%. In addition, the growth with NCI-H522 lung is 73.3%; in the test on A549/ATCC NSCLC it was 87.2%; in the test with 786-0 renal, 67.1%; with DU-145 prostate it was 98.1%; in the test on K-562 leukemia, 19.7%; with MALME-3M melanoma, 75.3%. For the same compound, the growth in the test with MDA-MB-231 breast is 104%; with SF-268 CNS, 104%; in the test on SF-295 CNS, 108%; in the test with SF-539 CNS it was 74.2%; in the test with UACC-257 melanoma it was 93.4%; in the test with M14 melanoma, -45.1% (active).
For `c1ccc2c(-c3c4ccsc4cc4[nH]c5ccccc5c34)c[nH]c2c1`, the growth in the test with NCI-H23 lung is 51.6%; with NCI-H226 lung, 67.9%; with NCI-H322M lung, 69.6%; in the test on HOP-62 NSCLC, 39.7%; with NCI-H460 lung, 11.6%; in the test with HOP-92 NSCLC, 63.1%. The growth in the test with NCI-H522 lung was 22.7%; with A549/ATCC NSCLC, 39.2%; in the test on 786-0 renal it was 27.9%; in the test on DU-145 prostate, 66.3%; with K-562 leukemia it was 16%; in the test with MALME-3M melanoma it was 46.7%. For the same compound, the growth in the test with MDA-MB-231 breast is 55%; in the test with RXF 393 renal it was 32.2%; in the test on SF-268 CNS it was 40.7%; in the test on SF-295 CNS, 26.7%; with SF-539 CNS, 17.9%; in the test on UACC-257 melanoma it was 66.9%. Also, the growth in the test with M14 melanoma is 8.79% (active).
On to `Cc1ccccc1CNc1ccc(N2CCOCC2)cc1`, for which the growth in the test with NCI-H23 lung is 99.1%; in the test with NCI-H226 lung, 107%; with NCI-H322M lung, 98.3%; with HOP-62 NSCLC, 117%; in the test on NCI-H460 lung, 112%; in the test with HOP-92 NSCLC, 115%. The growth with NCI-H522 lung is 101%; with A549/ATCC NSCLC, 103%; with 786-0 renal, 107%; in the test with DU-145 prostate, 102%; in the test with K-562 leukemia, 101%; in the test with MALME-3M melanoma, 102%. Besides, the growth in the test on MDA-MB-231 breast was 101%; in the test with RXF 393 renal, 114%; in the test with SF-268 CNS, 93.4%; in the test on SF-295 CNS it was 99.2%; in the test on SF-539 CNS, 111%; with UACC-257 melanoma it was 103%. In the test on M14 melanoma, the growth was 100%.
